Experiment [1] has as its target Aryl hydrocarbon receptor (Homo sapiens) (UniProt P35869). The experiment in a line: ATG_Ahr_CIS: Attagene CIS-FACTORIAL HepG2 Assay for human Aryl Hydrocarbon Receptor (Ahr) (AID 2282930). The settings on record: HepG2 AhR cis-factorial reporter transcription; actives raise or lower the signal. Put shortly: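 Reporter mRNA levels, quantified by RT-PCR and fluorescent capillary electrophoresis, reflect endogenous AhR transcriptional activity in HepG2 cells carrying transfected cis-promoter reporter constructs. Readout at 24 h post-dose; gain or loss fitted against DMSO baseline.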

The target in experiment [2] is Hypoxia-inducible factor 1-alpha (Homo sapiens) (UniProt Q16665). In words: ATG_HIF1a_CIS: Attagene CIS-FACTORIAL HepG2 Assay for human Hypoxia Inducible Factor 1 (HIF1A) (AID 2282951). The settings on record: HepG2 Attagene cis-factorial HIF1a reporter transcription; actives raise or lower the signal. Put shortly: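 HepG2 cells transiently transfected with multiplexed cis-promoter reporter units; reporter mRNA read 24 h after dosing by RT-PCR, 6-FAM primer-extension labelling, HpaI digestion and capillary electrophoresis. Bidirectional fit versus DMSO baseline.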
Hypoxia-inducible factor 1-alpha (Homo sapiens), sequence (Q16665 whole entry, looked up): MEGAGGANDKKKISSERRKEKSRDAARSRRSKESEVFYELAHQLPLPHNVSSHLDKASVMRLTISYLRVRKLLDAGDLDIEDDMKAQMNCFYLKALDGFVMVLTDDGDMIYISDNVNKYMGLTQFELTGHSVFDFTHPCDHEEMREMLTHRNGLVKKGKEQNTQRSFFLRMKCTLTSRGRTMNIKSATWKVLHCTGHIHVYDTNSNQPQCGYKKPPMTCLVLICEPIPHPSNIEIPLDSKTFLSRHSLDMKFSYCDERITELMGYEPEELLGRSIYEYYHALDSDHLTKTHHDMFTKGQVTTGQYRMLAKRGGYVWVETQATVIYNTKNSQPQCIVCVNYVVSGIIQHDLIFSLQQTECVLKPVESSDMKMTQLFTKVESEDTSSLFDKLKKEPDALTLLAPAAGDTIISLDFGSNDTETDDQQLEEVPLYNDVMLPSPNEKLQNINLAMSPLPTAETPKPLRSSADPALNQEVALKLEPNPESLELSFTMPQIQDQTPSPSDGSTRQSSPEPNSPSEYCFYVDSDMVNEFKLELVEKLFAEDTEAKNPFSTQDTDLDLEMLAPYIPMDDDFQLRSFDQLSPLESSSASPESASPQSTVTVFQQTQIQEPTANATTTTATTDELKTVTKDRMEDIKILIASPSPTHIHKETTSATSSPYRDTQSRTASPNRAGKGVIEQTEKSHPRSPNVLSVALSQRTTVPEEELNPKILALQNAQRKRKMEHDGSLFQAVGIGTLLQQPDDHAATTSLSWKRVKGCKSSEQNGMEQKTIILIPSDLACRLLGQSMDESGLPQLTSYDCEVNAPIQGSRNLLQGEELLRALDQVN

Experiment [3] addresses Transcription factor Sp1 (Homo sapiens) (UniProt P08047). In words: ATG_Sp1_CIS: Attagene CIS-FACTORIAL HepG2 Assay for human Specificity Protein 1 (Sp1) (AID 2282961). The following applies: HepG2 Sp1 cis-reporter transcription, actives raise or lower the signal. Put shortly:
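HepG2 cells transiently transfected with multiple reporter transcription units driven by cis-regulatory elements; Sp1-responsive reporter mRNA measured 24 h after dosing by RT-PCR and capillary electrophoresis fluorescence, fitted bidirectionally against DMSO baseline.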

A short description of experiment [4]: ATG_TA_CIS: Attagene CIS-FACTORIAL HepG2 Assay for human TA Basal Promoter (AID 2282964). The following applies: HepG2 Attagene CIS-factorial TA basal promoter reporter; actives raise or lower the signal. The gist of the method: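 HepG2 cells transiently transfected with multiplexed cis-promoter reporter units, dosed 24 h. Reporter mRNA measured by RT-PCR, 6-FAM labelling, HpaI digestion and capillary electrophoresis; bidirectional fit versus DMSO baseline, serving as background control.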

Experiment [5] can be described thus: ATG_TCF_b_cat_CIS: Attagene CIS-FACTORIAL HepG2 Assay for human T-Cell-Factor with beta-catenin (TCF/b-cat) (AID 2282965). The following applies: HepG2 TCF/beta-catenin cis-reporter transcription, actives raise or lower the signal. The gist of the method:
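Endogenous TCF/LEF activity read as reporter transcript level via RT-PCR and capillary electrophoresis fluorescence in transfected HepG2, 24 h exposure; gain or loss of signal fitted against DMSO controls.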

A short description of experiment [6]: ATG_TAL_CIS: Attagene CIS-FACTORIAL HepG2 Assay for human TAL Basal Promoter (AID 2282966).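 Further: background control endpoint measuring basal TAL promoter reporter mRNA not a specific factor.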 The following applies: HepG2 Attagene cis-factorial TAL promoter reporter; actives raise or lower the signal. The gist of the method:
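Endogenous transcription-factor activity is sensed in HepG2 cells through transfected cis-promoter reporter constructs. After 24 h dosing, reporter transcripts are quantified by RT-PCR and capillary electrophoresis. Gain or loss of signal is fitted relative to DMSO.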

The nature of experiment [7]: ATG_TGFb_CIS: Attagene CIS-FACTORIAL HepG2 Assay for human Transforming Growth Factor (TGF) (AID 2282967). The following applies: HepG2 Attagene CIS TGFb reporter, mRNA transcription; actives raise or lower the signal. Put shortly: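 HepG2 cells transiently transfected with cis-promoter-driven multiplexed reporter units; 24 h compound exposure. Reporter mRNA measured by RT-PCR, 6-FAM labeling, HpaI digestion and capillary electrophoresis; bidirectional fit versus DMSO baseline.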

The nature of experiment [8]: ATG_VDRE_CIS: Attagene CIS-FACTORIAL HepG2 Assay for human Vitamin D Receptor Element (VDRE) (AID 2282968). The settings on record: HepG2 VDRE cis-reporter transcription, actives raise or lower the signal. Put shortly:
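Readout is VDRE-driven reporter mRNA reflecting endogenous factor activity in human HepG2 cells, sampled 24 h post-dose. Quantification used labelled RT-PCR products separated by capillary electrophoresis; bidirectional analysis relative to DMSO.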

Experiment [9] concerns the target X-box-binding protein 1 (Homo sapiens) (UniProt P17861). In words: ATG_Xbp1_CIS: Attagene CIS-FACTORIAL HepG2 Assay for human X-box Binding Protein 1 (XBP1) (AID 2282972). The following applies: HepG2 XBP1 cis-element reporter, Attagene multiplex; actives raise or lower the signal. The gist of the method:
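Read-out: fluorescent reporter mRNA fragments resolved by capillary electrophoresis after RT-PCR. Human HepG2 liver cells carried transfected cis-promoter reporter units and were exposed to chemicals for 24 hours. Gain or loss of signal fitted relative to DMSO baseline.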

Experiment [10] in a line: ATG_M_32_TRANS: Attagene TRANS-FACTORIAL HepG2 Assay for M32 Transcription Factor (Internal Marker) (AID 2282984; active means hit-call score of the fitted dose curve at least 0.9, where 1 is the maximum). The following applies: HepG2 Attagene TRANS M32 internal marker reporter. The gist of the method: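 Internal background reporter in transfected HepG2: after 24 h chemical exposure, RNA reverse-transcribed, reporter cDNA amplified, fluorescently labelled and HpaI-cut, then sized by capillary electrophoresis. Gain of signal fitted against DMSO control.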

Experiment [11] can be described thus: ATG_NFI_CIS: Attagene CIS-FACTORIAL HepG2 Assay for human Nuclear Factor I (NFI) (AID 2282989). The settings on record: HepG2 cis-regulatory reporter, NFI response element transcription; actives raise or lower the signal. The gist of the method:
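HepG2 cells transiently transfected with cis-element-driven multiplexed reporter transcription units, dosed for 24 h. Reporter mRNA quantified by RT-PCR, fluorescent labelling, HpaI digestion and capillary electrophoresis; bidirectional fit versus DMSO baseline.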

In experiment [12] the target is Myc proto-oncogene protein (Homo sapiens) (UniProt P01106). The experiment in a line: ATG_Myc_CIS: Attagene CIS-FACTORIAL HepG2 Assay for human Myelocytomatosis (Myc) Proto-Oncogene Transcription Factor (AID 2282990). The following applies: HepG2, Attagene cis-reporter transcription factor activity; actives raise or lower the signal. The gist of the method:
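After 24 h chemical treatment of HepG2 cells carrying multiplexed cis-regulated reporter constructs, reporter transcripts quantified by RT-PCR and capillary electrophoresis of fluorescent fragments. Gain or loss fitted against DMSO baseline.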

Experiment [13] can be described thus: ATG_NRF2_ARE_CIS: Attagene CIS-FACTORIAL HepG2 Assay for human Nuclear Factor Erythroid 2 Related Factor 2 (NFR2) response to Antioxidant Response Elements (ARE) (AID 2282992). The following applies: HepG2 Attagene ARE/NRF2 reporter, transcription factor activity; actives raise or lower the signal. The gist of the method:
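Readout: reporter mRNA quantified by RT-PCR plus FAM-labelled primer extension, HpaI digestion and capillary electrophoresis, 24 h after dosing transfected HepG2 cells. Gain or loss of signal is fitted bidirectionally against DMSO baseline.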

A short description of experiment [14]: ATG_Oct_MLP_CIS: Attagene CIS-FACTORIAL HepG2 Assay for human Octamer-Binding Transcription Factor (Oct) (AID 2282993). The following applies: HepG2 Attagene cis-factorial Oct reporter, mRNA; actives raise or lower the signal. The gist of the method:
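HepG2 cells transiently transfected with cis-promoter-driven multiplexed reporter transcription units, dosed for 24 h. Reporter mRNA quantified by RT-PCR, fluorescent labelling, HpaI digestion and capillary electrophoresis; bidirectional fits versus DMSO baseline.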

In experiment [15] the target is Cellular tumor antigen p53 (Homo sapiens) (UniProt P04637). In words: ATG_p53_CIS: Attagene CIS-FACTORIAL HepG2 Assay for human p53 Transcription Factor (AID 2282994). The following applies: HepG2 p53 cis-element reporter, Attagene mRNA; actives raise or lower the signal. Put shortly:
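Read-out: reporter mRNA by RT-PCR plus capillary electrophoresis with fluorescence detection. Human HepG2 liver cells carried transfected multi-reporter cis-element constructs, dosed 24 h. Gain or loss of signal fitted bidirectionally against DMSO control.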

Experiment [16] has the same target. In words: TOX21_p53_BLA_p4_ratio: Tox21 HCT-116 p53 Agonism Beta-lactamase Assay, Ratio, Phase 4 (AID 2283601; active means hit-call score of the fitted dose curve at least 0.9, where 1 is the maximum). Put shortly: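 Signal is the blue/green (460nm/530nm) ratio of cleaved versus uncleaved CCF4-AM substrate, read after 2 h substrate loading. Cells were HCT116 carrying the p53-responsive beta-lactamase reporter, dosed 16 h at 37C, 5% CO2; CellTiter-Glo measured in parallel.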

Experiment [17] can be described thus: ATG_GRE_CIS: Attagene CIS-FACTORIAL HepG2 Assay for human Glucocorticoid Response Elements (GRE) (AID 2282947). The settings on record: HepG2 GRE cis-reporter, Attagene multiplex mRNA; actives raise or lower the signal. Put shortly:
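Reporter transcripts read by RT-PCR with capillary electrophoresis fluorescence after a 24 h chemical exposure of HepG2 cells transiently transfected with multiple cis-element reporter units. Gain or loss fitted against DMSO.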

The target in experiment [18] is Signal transducer and activator of transcription 3 (Homo sapiens) (UniProt P40763). In words: ATG_STAT3_CIS: Attagene CIS-FACTORIAL HepG2 Assay for human Signal Transducer and Activator of Transcription 3 (STAT3) (AID 2282963). The following applies: HepG2, Attagene cis-factorial STAT3 reporter transcription; actives raise or lower the signal. The gist of the method: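 Readout is reporter transcript quantified by RT-PCR and capillary electrophoresis, with 6-FAM primer extension and HpaI digestion. Total RNA is taken 24 h after dosing transiently transfected HepG2 carrying cis-regulated reporter units. Bidirectional fit against DMSO.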
Signal transducer and activator of transcription 3 (Homo sapiens), sequence (P40763 whole entry, looked up): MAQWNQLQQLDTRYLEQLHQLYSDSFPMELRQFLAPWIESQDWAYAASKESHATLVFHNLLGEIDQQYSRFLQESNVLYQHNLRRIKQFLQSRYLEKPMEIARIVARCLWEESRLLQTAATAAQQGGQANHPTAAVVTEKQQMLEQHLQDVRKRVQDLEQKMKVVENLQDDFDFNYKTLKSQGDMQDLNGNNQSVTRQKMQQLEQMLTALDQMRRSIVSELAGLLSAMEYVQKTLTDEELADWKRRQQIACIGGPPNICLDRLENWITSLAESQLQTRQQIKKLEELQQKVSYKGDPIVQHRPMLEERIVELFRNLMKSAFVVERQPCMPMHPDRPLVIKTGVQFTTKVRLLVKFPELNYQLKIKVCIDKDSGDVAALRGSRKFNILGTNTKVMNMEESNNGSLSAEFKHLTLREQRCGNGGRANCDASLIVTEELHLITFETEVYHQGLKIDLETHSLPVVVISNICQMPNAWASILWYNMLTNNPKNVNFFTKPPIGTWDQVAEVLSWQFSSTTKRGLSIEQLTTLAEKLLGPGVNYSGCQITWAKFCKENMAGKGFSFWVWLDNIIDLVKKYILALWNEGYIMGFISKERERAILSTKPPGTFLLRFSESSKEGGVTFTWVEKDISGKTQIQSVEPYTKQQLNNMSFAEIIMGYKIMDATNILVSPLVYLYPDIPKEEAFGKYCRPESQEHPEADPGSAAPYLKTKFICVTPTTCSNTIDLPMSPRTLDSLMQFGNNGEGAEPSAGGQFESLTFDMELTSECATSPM

For experiment [19], the target named is Transcriptional activator Myb (Homo sapiens) (UniProt P10242). The experiment in a line: ATG_Myb_CIS: Attagene CIS-FACTORIAL HepG2 Assay for human Myeloblastosis (Myb) Proto-Oncogene Transcription Factor (AID 2282986). The settings on record: HepG2 Attagene CIS-FACTORIAL Myb reporter transcription; actives raise or lower the signal. The gist of the method:
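HepG2 cells were transiently transfected with cis-regulated multiple reporter transcription units reflecting endogenous Myb activity, then exposed to compound for 24 hours. Reporter mRNA was measured by RT-PCR with capillary electrophoresis; bidirectional fitting versus DMSO baseline.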

Experiment [20] concerns the target Peroxisome proliferator-activated receptor gamma (Homo sapiens) (UniProt P37231). The experiment in a line: ATG_PPARg_TRANS: Attagene TRANS-FACTORIAL HepG2 Assay for human Peroxisome Proliferator-activated Receptor-gamma (PPARg) (AID 2283007; active means hit-call score of the fitted dose curve at least 0.9, where 1 is the maximum). The gist of the method:
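HepG2 cells transiently transfected with multiplexed GAL4-UAS reporter units and exogenous chimeric NR-Gal4 proteins; reporter mRNA quantified after 24 h compound exposure by RT-PCR, fluorescent labelling, HpaI digestion and capillary electrophoresis; gain-of-signal fitted versus DMSO baseline.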

Records with an inconclusive call do not appear. Where a structure was tested more than once in an assay, its records may differ in their call. Active and inactive are the calls of the source. How the source made its calls, unless noted: active means hit-call score of the fitted dose curve at least 0.9, where 1 is the maximum; inactive means score below 0.9.

This note sets out measurements from PubChem BioAssay (EPA / NIEHS).

Cellular tumor antigen p53 (Homo sapiens), sequence (P04637 whole entry, looked up): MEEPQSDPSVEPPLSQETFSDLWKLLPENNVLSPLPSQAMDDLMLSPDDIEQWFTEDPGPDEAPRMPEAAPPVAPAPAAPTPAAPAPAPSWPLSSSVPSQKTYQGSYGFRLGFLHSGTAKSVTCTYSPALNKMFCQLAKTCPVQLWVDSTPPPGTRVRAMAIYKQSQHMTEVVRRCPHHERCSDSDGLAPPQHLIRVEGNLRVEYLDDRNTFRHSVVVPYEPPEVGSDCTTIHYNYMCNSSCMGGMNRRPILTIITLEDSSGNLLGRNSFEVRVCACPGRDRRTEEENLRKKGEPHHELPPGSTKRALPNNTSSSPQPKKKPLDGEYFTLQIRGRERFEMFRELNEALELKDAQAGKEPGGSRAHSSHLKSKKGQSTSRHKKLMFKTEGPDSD
Transcriptional activator Myb (Homo sapiens), sequence (P10242 whole entry, looked up): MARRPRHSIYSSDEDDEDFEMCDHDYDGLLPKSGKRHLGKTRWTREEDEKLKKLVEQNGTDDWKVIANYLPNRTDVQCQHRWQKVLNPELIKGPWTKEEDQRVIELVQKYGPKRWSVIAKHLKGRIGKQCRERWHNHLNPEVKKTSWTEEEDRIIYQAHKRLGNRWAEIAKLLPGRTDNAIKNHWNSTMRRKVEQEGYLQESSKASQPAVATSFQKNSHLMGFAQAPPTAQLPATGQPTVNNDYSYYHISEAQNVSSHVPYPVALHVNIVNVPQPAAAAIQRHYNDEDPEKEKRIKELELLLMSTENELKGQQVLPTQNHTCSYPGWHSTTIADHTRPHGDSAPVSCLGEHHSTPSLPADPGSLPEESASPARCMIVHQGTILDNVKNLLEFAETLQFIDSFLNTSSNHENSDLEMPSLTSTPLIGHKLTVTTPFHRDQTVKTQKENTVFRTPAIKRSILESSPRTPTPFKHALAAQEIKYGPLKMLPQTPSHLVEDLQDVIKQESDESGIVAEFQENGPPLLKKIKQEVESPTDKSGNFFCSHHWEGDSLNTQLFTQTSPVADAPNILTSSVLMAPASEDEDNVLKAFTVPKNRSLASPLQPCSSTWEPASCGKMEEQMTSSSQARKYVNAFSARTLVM
Transcription factor Sp1 (Homo sapiens), sequence (P08047 whole entry, looked up): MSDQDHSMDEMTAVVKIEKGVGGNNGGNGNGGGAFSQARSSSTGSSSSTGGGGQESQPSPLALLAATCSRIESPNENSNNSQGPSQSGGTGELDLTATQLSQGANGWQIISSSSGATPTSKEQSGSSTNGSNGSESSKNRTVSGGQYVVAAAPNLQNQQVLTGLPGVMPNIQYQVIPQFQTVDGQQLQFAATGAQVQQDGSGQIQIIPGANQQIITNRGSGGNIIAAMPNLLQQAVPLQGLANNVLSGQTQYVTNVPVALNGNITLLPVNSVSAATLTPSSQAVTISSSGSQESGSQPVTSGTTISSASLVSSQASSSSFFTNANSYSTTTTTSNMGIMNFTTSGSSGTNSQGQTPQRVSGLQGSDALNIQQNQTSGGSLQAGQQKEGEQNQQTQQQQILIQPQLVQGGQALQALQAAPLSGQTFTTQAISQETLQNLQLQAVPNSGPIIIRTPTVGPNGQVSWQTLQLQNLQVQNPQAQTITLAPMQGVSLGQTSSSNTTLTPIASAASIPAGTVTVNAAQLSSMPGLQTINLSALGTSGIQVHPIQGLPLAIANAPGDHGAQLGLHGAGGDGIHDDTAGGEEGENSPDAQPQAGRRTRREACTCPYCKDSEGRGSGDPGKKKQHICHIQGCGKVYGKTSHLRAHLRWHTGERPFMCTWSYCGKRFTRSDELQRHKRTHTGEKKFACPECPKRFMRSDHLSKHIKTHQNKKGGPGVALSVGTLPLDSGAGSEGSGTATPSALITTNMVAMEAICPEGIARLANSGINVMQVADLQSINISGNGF
Myc proto-oncogene protein (Homo sapiens), sequence (P01106 whole entry, looked up, the tested form may be a part): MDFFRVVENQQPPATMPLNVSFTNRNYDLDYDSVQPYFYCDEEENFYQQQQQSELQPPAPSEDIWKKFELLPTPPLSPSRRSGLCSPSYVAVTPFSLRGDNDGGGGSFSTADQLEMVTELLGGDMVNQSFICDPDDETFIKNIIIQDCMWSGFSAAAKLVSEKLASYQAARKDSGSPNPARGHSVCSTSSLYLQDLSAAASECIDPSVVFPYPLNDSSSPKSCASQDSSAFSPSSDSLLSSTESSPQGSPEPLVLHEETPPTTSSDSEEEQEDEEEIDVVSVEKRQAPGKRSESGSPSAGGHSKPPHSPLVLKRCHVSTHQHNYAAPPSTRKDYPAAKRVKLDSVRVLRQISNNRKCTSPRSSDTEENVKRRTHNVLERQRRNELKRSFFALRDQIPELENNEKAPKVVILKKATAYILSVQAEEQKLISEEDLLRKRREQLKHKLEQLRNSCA
Aryl hydrocarbon receptor (Homo sapiens), sequence (P35869 whole entry, looked up): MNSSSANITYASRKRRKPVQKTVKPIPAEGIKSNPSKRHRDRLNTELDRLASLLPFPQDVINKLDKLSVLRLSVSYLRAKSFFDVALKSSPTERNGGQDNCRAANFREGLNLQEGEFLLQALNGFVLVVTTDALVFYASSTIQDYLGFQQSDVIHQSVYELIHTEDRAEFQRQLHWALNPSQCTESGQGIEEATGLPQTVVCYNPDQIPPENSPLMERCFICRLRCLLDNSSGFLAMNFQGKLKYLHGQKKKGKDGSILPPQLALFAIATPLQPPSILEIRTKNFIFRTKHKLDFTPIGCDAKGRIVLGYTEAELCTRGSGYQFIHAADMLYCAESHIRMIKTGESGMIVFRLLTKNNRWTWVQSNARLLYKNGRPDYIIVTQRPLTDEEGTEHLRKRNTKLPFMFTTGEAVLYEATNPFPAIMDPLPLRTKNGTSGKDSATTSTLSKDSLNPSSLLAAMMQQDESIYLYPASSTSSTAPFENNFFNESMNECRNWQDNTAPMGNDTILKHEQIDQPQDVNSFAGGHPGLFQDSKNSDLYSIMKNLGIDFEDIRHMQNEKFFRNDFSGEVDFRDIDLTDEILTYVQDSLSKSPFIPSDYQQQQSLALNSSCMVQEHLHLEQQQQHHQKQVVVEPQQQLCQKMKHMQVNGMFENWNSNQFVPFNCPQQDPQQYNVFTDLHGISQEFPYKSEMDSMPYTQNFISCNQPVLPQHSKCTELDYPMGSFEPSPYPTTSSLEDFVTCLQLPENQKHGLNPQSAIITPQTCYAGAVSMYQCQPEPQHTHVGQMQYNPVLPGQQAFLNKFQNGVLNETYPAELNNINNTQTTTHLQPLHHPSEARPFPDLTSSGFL
X-box-binding protein 1 (Homo sapiens), sequence (P17861 whole entry, looked up, the tested form may be a part): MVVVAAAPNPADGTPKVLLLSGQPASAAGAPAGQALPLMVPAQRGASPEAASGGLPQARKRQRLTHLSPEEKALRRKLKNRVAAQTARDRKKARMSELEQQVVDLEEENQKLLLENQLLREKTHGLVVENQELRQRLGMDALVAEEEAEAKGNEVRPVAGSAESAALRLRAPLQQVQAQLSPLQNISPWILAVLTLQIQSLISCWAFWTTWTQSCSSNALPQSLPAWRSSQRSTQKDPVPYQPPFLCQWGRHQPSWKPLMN

On to `O=C(O)CCCc1ccc(N(CCCl)CCCl)cc1`, for which the molecule was classed as inactive in [1], in experiment [2], in experiment [3], in experiment [4], in [6] and in [7]. In addition, the call in experiment [8], in [9], in [10], in [11], in [12] and in [13] was inactive. In addition, the molecule was classed as inactive in experiment [14] and in experiment [16]. Moreover, the AC50 (commonly the midpoint of the concentration-response curve, whichever way the signal moves) in experiment [5] was 143 µM (active); in experiment [15] it was 54.7 µM (active); in experiment [16], 71 µM (active).
For `O=C1C(Cl)=C(Cl)C(=O)C(Cl)=C1Cl`, the call in experiment [17], in [18], in [4], in experiment [5], in experiment [6] and in experiment [8] was inactive. Further, the outcome in [9], in [10], in [19], in [11], in [12] and in experiment [14] was inactive. The molecule was classed as inactive in [15], in experiment [20] and in [16]. In addition, the AC50 in [2] is 100 µM (active); in experiment [7], 26.6 µM (active); in experiment [13] it was 48.7 µM (active); in experiment [16], 84.7 µM (active).
Take `COc1cc(OC)c(OC)cc1C=O`: the molecule was called inactive in [17], in experiment [2], in [3], in experiment [4], in experiment [5] and in experiment [6]. Moreover, the molecule was classed as inactive in [7], in [8], in [9], in [10], in experiment [11] and in experiment [12]. In addition, the call in [13], in [14], in experiment [15], in experiment [20] and in experiment [16] was inactive.
For the molecule `CN1C(=O)CCS(=O)(=O)C1c1ccc(Cl)cc1` (stereo not given), the molecule was called inactive in [1], in experiment [17], in experiment [3], in experiment [18], in experiment [4] and in experiment [5]. Also, the call in experiment [6], in experiment [7], in [8], in experiment [9], in experiment [10] and in experiment [19] was inactive. Besides, the result in experiment [11], in experiment [12], in experiment [13] and in [14] was inactive.
For `CC(C)(C)C(O)C(Oc1ccc(-c2ccccc2)cc1)n1cncn1` (stereo not given), the molecule was called inactive in experiment [1], in [17], in [2], in [18], in experiment [6] and in [9]. Also, the result in experiment [10], in [19], in [12] and in [14] was inactive. For the same molecule, the AC50 in [5] was 51.8 µM (active); in [7] it was 0.672 µM (active); in experiment [8] it was 9 µM (active); in experiment [13], 41.6 µM (active); in experiment [15], 44 µM (active); in experiment [20] it was 14.3 µM (active).
